{"source": "PubChem BioAssay AID2071", "about": "(Sanford-Burnham Center for Chemical Genomics, 2009)", "assay": "NALP1 inflammasome inhibitors in reconstituted yeast, colorimetric, S. cerevisiae, triplicate retest (AID 2071)", "conditions": "S. cerevisiae NALP1/ASC/caspase-1 growth, X-gal OD620, 72 h, stronger effect = higher value", "note": "Among all 280,000 compounds or so, about 1,700 (0.61%) were called active. Rule as the data show it: active = inhibition mostly above about 24% (no sharp cut-off); inactive = mostly below about 32%. This excerpt belongs to a sample that is enriched for actives."}
{"smiles": "COC(=O)c1ccc2c(C(C)(C)O)c(C(C)(C)O)[nH]c2c1", "values": [{"measurement": "inhibition", "setting": "at 10 µM unless noted", "value": "2.7% (inactive)"}]}
{"smiles": "O=C(Nc1cccc(Cl)c1Cl)c1ccccc1NC(=O)C1CC=CCC1C(=O)O", "note": "(centres undefined)", "values": [{"measurement": "inhibition", "setting": "at 10 µM unless noted", "value": "11% (inactive)"}]}
{"smiles": "CCCN1C2CCCC1CC(NC(=O)NC13CC4CC(CC(C4)C1)C3)C2", "note": "(centres undefined)", "values": [{"measurement": "inhibition", "setting": "at 10 µM unless noted", "value": "13.5% (inactive)"}]}
{"smiles": "COc1cccc(C(C(=O)NC2CCCC2)N(C(=O)c2ccco2)c2cccc(C(C)=O)c2)c1OC", "note": "(centres undefined)", "values": [{"measurement": "inhibition", "setting": "at 10 µM unless noted", "value": "24.9% (inactive)"}]}
{"smiles": "CCCn1c(CCNc2nc(-c3ccc(OC)cc3)cs2)nc2ccccc21", "values": [{"measurement": "inhibition", "setting": "at 10 µM unless noted", "value": "-2.4% (inactive)"}]}
{"smiles": "O=C(CSc1ncnc2c1nnn2Cc1ccc(F)cc1)NC1CCCC1", "values": [{"measurement": "inhibition", "setting": "at 10 µM unless noted", "value": "23.4% (active)"}]}
{"smiles": "O=C(CSc1ncnc2c1oc1ccccc12)NC1CCCC1", "values": [{"measurement": "inhibition", "setting": "at 10 µM unless noted", "value": "15.8% (inactive)"}]}
{"smiles": "O=C(Cc1ccc(F)cc1)NC1CCCC1", "values": [{"measurement": "inhibition", "setting": "at 10 µM unless noted", "value": "9.3% (inactive)"}]}
{"smiles": "COc1ccc(-c2cc(C(=O)N(C)Cc3ccc(OC)c(OC)c3OC)c3ccccc3n2)cc1OC", "values": [{"measurement": "inhibition", "setting": "at 10 µM unless noted", "value": "19% (inactive)"}]}
{"smiles": "Cc1nnc(NC2=NCCCCC2)o1", "values": [{"measurement": "inhibition", "setting": "at 10 µM unless noted", "value": "37.9% (active)"}]}
{"smiles": "Cn1cccc1C(=O)N1CCc2ccccc2C1", "values": [{"measurement": "inhibition", "setting": "at 10 µM unless noted", "value": "19.1% (inactive)"}]}
{"smiles": "CCC(C)c1ccc(NC(=S)N2CCCC2)cc1", "note": "(centres undefined)", "values": [{"measurement": "inhibition", "setting": "at 10 µM unless noted", "value": "-2.6% (inactive)"}]}
{"smiles": "COc1ccc(C(=O)/C=C/c2ccc(-c3ccccc3)cc2)cc1CSCC(=O)O", "values": [{"measurement": "inhibition", "setting": "at 10 µM unless noted", "value": "3% (inactive)"}]}
{"smiles": "COc1cc(/C=N/O)ccc1OCc1ccc([N+](=O)[O-])cc1", "values": [{"measurement": "inhibition", "setting": "at 10 µM unless noted", "value": "12.2% (inactive)"}]}
{"smiles": "COC(=O)c1ccc(COc2ccc(/C=C/C(=O)c3ccc(OC)c(CSCC(=O)O)c3)cc2OC)cc1", "values": [{"measurement": "inhibition", "setting": "at 10 µM unless noted", "value": "34.2% (active)"}]}
{"smiles": "CC(=O)Nc1ccc(N2C(=O)CC(Sc3nccc(C)n3)C2=O)cc1", "note": "(centres undefined)", "values": [{"measurement": "inhibition", "setting": "at 10 µM unless noted", "value": "-0.3% (inactive)"}]}
{"smiles": "Cn1c(NC(=O)c2ccccc2)nc2ccccc21", "values": [{"measurement": "inhibition", "setting": "at 10 µM unless noted", "value": "7.4% (inactive)"}]}
{"smiles": "CCc1ccc(S(=O)(=O)N/N=C\\c2ccc([N+](=O)[O-])o2)cc1", "values": [{"measurement": "inhibition", "setting": "at 10 µM unless noted", "value": "9.4% (inactive)"}]}
{"smiles": "Cc1cc2ccccn2c1C(=O)c1cccc(F)c1", "values": [{"measurement": "inhibition", "setting": "at 10 µM unless noted", "value": "17.6% (inactive)"}]}
{"smiles": "Cc1ccc(C(C[N+](=O)[O-])c2c(C)cc3ccccn23)cc1", "note": "(centres undefined)", "values": [{"measurement": "inhibition", "setting": "at 10 µM unless noted", "value": "98.9% (active)"}]}
{"smiles": "CCC1=Nc2cc(C(=O)NCCCN3CCOCC3)ccc2Sc2ccc(Br)cc21", "values": [{"measurement": "inhibition", "setting": "at 10 µM unless noted", "value": "7.2% (inactive)"}]}
{"smiles": "CCc1ccc(CN(C)C(=O)C2CCC(=O)N(Cc3cccc(OC)c3)C2)nc1", "note": "(centres undefined)", "values": [{"measurement": "inhibition", "setting": "at 10 µM unless noted", "value": "9.6% (inactive)"}]}
{"smiles": "Cc1oc2cc3oc(=O)ccc3cc2c1C", "values": [{"measurement": "inhibition", "setting": "at 10 µM unless noted", "value": "8.6% (inactive)"}]}
{"smiles": "Cc1cccc2sc(N(CCCN(C)C)C(=O)CCS(=O)(=O)c3ccccc3)nc12", "values": [{"measurement": "inhibition", "setting": "at 10 µM", "value": "78.1% (active)"}, {"measurement": "inhibition", "setting": "triplicate retest, at 20 µM", "value": 99.3, "unit": "%"}]}
{"smiles": "COc1cccc2sc(N(CCCN(C)C)C(=O)CCS(=O)(=O)c3ccccc3)nc12", "values": [{"measurement": "inhibition", "setting": "at 10 µM unless noted", "value": "14.3% (inactive)"}]}
{"smiles": "CN(C)CCCN(C(=O)COc1ccccc1)c1nc2c(Cl)cccc2s1", "values": [{"measurement": "inhibition", "setting": "at 10 µM unless noted", "value": "3.9% (inactive)"}]}
{"smiles": "CC(C)CCNC(=O)c1ccc2c(Cl)c3c(nc2c1)CCC3", "values": [{"measurement": "inhibition", "setting": "at 10 µM unless noted", "value": "16.8% (inactive)"}]}
{"smiles": "Cc1ccc(N(Cc2cc(=O)[nH]c3ccccc23)C(=O)CCl)cc1", "values": [{"measurement": "inhibition", "setting": "at 10 µM unless noted", "value": "17.4% (inactive)"}]}
{"smiles": "Cc1ccc(NC(=O)C/C(N)=N/O)cc1Cl", "values": [{"measurement": "inhibition", "setting": "at 10 µM unless noted", "value": "-8.9% (inactive)"}]}
{"smiles": "O=C(CC(O)(C(F)(F)F)C(F)(F)F)Nc1ccc(Cl)c(Cl)c1", "values": [{"measurement": "inhibition", "setting": "at 10 µM", "value": "78.5% (active)"}, {"measurement": "inhibition", "setting": "triplicate retest, at 20 µM", "value": 110, "unit": "%"}]}
{"smiles": "O=C(CC(=O)Nc1ccc(Cl)c(Cl)c1)N/N=C/c1ccc(O)cc1", "values": [{"measurement": "inhibition", "setting": "at 10 µM unless noted", "value": "21.7% (inactive)"}]}
{"smiles": "COc1ccc(C(=O)C2CCCN(C(=O)c3cc(C)on3)C2)cc1F", "note": "(centres undefined)", "values": [{"measurement": "inhibition", "setting": "at 10 µM unless noted", "value": "4% (inactive)"}]}
{"smiles": "Cc1ccc(/C=N/NC(=O)c2cc3ccccc3cc2O)o1", "values": [{"measurement": "inhibition", "setting": "at 10 µM unless noted", "value": "-11.5% (inactive)"}]}
{"smiles": "CC(=O)N(C)c1ccc(NC(=O)Nc2cccc3ccccc23)cc1", "values": [{"measurement": "inhibition", "setting": "at 10 µM unless noted", "value": "15.8% (inactive)"}]}
{"smiles": "CCOc1cc(/C=C/c2nc3ccccc3c(=O)[nH]2)cc(Br)c1OC", "values": [{"measurement": "inhibition", "setting": "at 10 µM unless noted", "value": "8.1% (inactive)"}]}
{"smiles": "COc1ccc2oc(=O)c(C(=O)N3CCN(c4ccccc4F)CC3)cc2c1", "values": [{"measurement": "inhibition", "setting": "at 10 µM unless noted", "value": "0.6% (inactive)"}]}
{"smiles": "O=C(c1ccc(CN2CCOCC2)cc1)N1CCN(c2ccccc2F)CC1", "values": [{"measurement": "inhibition", "setting": "at 10 µM unless noted", "value": "6.8% (inactive)"}]}
{"smiles": "O=C(c1cccc2ccccc12)N1CCN(c2ccccc2F)CC1", "values": [{"measurement": "inhibition", "setting": "at 10 µM unless noted", "value": "41.1% (active)"}]}
{"smiles": "COc1ccccc1CNC(=O)[C@@H]1CCCN1C(=O)[C@@H]1Cc2ccccc2CN1C(=O)OC(C)(C)C", "values": [{"measurement": "inhibition", "setting": "at 10 µM unless noted", "value": "-18.4% (inactive)"}]}
{"smiles": "COc1ccc(NC(=O)CNC(=O)Cc2ccccc2)cc1OC", "values": [{"measurement": "inhibition", "setting": "at 10 µM unless noted", "value": "-89.6% (inactive)"}]}
{"smiles": "COc1ccc(NC(=S)SC)cc1OC", "values": [{"measurement": "inhibition", "setting": "at 10 µM", "value": "73.8% (active)"}, {"measurement": "inhibition", "setting": "triplicate retest, at 20 µM", "value": 94.6, "unit": "%"}]}
{"smiles": "COc1ccc(NS(=O)(=O)c2ccc(NC(C)=O)cc2)cc1OC", "values": [{"measurement": "inhibition", "setting": "at 10 µM unless noted", "value": "26.3% (inactive)"}]}
{"smiles": "Cc1cc(NC(=O)CCN2CCN(Cc3ccccc3)CC2)ccc1Br", "values": [{"measurement": "inhibition", "setting": "at 10 µM unless noted", "value": "16.7% (inactive)"}]}
{"smiles": "CN(CCO)c1ccc(/C=N/Nc2nncc3ccccc23)cc1", "values": [{"measurement": "inhibition", "setting": "at 10 µM unless noted", "value": "3.8% (inactive)"}]}
{"smiles": "O=C(C(NS(=O)(=O)c1cccc2nsnc12)c1ccccc1)N1CCN(c2ccccc2)CC1", "note": "(centres undefined)", "values": [{"measurement": "inhibition", "setting": "at 10 µM unless noted", "value": "34.4% (active)"}]}
{"smiles": "O=C(C(NS(=O)(=O)c1cccc2nsnc12)c1ccccc1)N1CCN(c2ccccn2)CC1", "note": "(centres undefined)", "values": [{"measurement": "inhibition", "setting": "at 10 µM unless noted", "value": "8.1% (inactive)"}]}
{"smiles": "O=C(O)C(NS(=O)(=O)c1cccc2nsnc12)c1ccccc1", "note": "(centres undefined)", "values": [{"measurement": "inhibition", "setting": "at 10 µM unless noted", "value": "15.5% (inactive)"}]}
{"smiles": "CCOc1ccc(CN2CCN(CCCc3ccccc3)C(CCO)C2)cc1", "note": "(centres undefined)", "values": [{"measurement": "inhibition", "setting": "at 10 µM unless noted", "value": "28.9% (inactive)"}]}
{"smiles": "CCn1ccnc1CN(C)C(=O)c1cc(COc2ccc(Cl)cc2OC)on1", "values": [{"measurement": "inhibition", "setting": "at 10 µM unless noted", "value": "-9.7% (inactive)"}]}
{"smiles": "CC(C)(C)c1ccc(/C=C/C(=O)NCCCn2ccnc2)cc1", "values": [{"measurement": "inhibition", "setting": "at 10 µM unless noted", "value": "1.5% (inactive)"}]}
{"smiles": "CCOc1ccccc1-c1cc(C(=O)N2CCOCC2)c2ccccc2n1", "values": [{"measurement": "inhibition", "setting": "at 10 µM unless noted", "value": "0.7% (inactive)"}]}
{"smiles": "CCOc1ccccc1-c1nc(CN2CCC(C(=O)N3CCOCC3)CC2)c(C)o1", "values": [{"measurement": "inhibition", "setting": "at 10 µM unless noted", "value": "29% (active)"}]}
{"smiles": "COc1ccc(F)c(-c2nc(CN3CCC(c4ccccc4)CC3)c(C)o2)c1", "values": [{"measurement": "inhibition", "setting": "at 10 µM unless noted", "value": "13.2% (inactive)"}]}
{"smiles": "CCOc1ccc(CN2CCNC(=O)C2CC(=O)NCCCC2CCCC2)cc1", "note": "(centres undefined)", "values": [{"measurement": "inhibition", "setting": "at 10 µM unless noted", "value": "1% (inactive)"}]}
{"smiles": "C/C(=N\\NC(=O)c1cc(-c2ccc(O)cc2)nc2ccccc12)c1cccnc1", "values": [{"measurement": "inhibition", "setting": "at 10 µM unless noted", "value": "-2.6% (inactive)"}]}
{"smiles": "CCOC(=O)CSc1nc2ccc(C)cc2n2cnnc12", "values": [{"measurement": "inhibition", "setting": "at 10 µM unless noted", "value": "10.4% (inactive)"}]}
{"smiles": "CCCc1cc(=O)[nH]c(SCC(=O)Nc2sc3c(c2C#N)CCCC3)n1", "values": [{"measurement": "inhibition", "setting": "at 10 µM unless noted", "value": "9.4% (inactive)"}]}
{"smiles": "COc1ccc(-n2c(SCC(=O)Nc3sc4c(c3C#N)CCCC4)nnc2-c2ccc(O)cc2)cc1", "values": [{"measurement": "inhibition", "setting": "at 10 µM unless noted", "value": "40.9% (active)"}]}
{"smiles": "N#Cc1c(NC(=O)CSc2nc3ccccc3c(=O)n2Cc2ccco2)sc2c1CCCC2", "values": [{"measurement": "inhibition", "setting": "at 10 µM unless noted", "value": "20.7% (inactive)"}]}
{"smiles": "COc1ccc(C(=O)NCC(=O)N/N=C/c2cccnc2)cc1", "values": [{"measurement": "inhibition", "setting": "at 10 µM unless noted", "value": "-23.5% (inactive)"}]}
{"smiles": "CC(C)[C@@H]1COC(c2cccc(C3=N[C@H](C(C)C)CO3)c2)=N1", "values": [{"measurement": "inhibition", "setting": "at 10 µM unless noted", "value": "10.4% (inactive)"}]}
